The values below come from PubChem BioAssay (NCATS).

Results filed as inconclusive are left out. Values without a mark were called inactive. The source made the active and inactive calls. Calls follow the shape of the dose curve; as a rule, active = well fitted inhibition curve with a large enough effect; inconclusive = small, poorly fitted or top-dose-only effect; inactive = flat fitted curve, though single readings scatter. Where a SMILES comes first, the peptide text is derived from it. [ ]: non-standard residue; d: D form. pGlu = O=C1CC[C@@H](C(=O)O)N1
% is scaled to controls: 0 for no effect and ±100 for the full control effect; potency is read from the fitted curve at half-maximal effect.

The assay deals with astro (control astrocytes). Description: Drug repurposing screens with cells derived from glioblastoma tumor samples (AID 1345199). Also: nearly all actives have a fitted effect of over 40% in size. To be noted: viability, ATP luminescence, 48 h; series mostly up to 45.9 µM; activity, negative = cell killing: at the top concentration. The method, then:
CD133+ cells were isolated from GBM patient biopsies and cultured as neurospheres. Neurospheres from four patients were used to screen the NCATS pharmaceutical collection (NPC) library of approved drugs and bioactive compounds. […] The neurospheres were incubated with drugs for 48 hours in 1536-well format, then assayed with an ATP content cell viability assay. […] These hits were cherry picked to confirm activity in the four original GBM lines screened plus three other slower growing GMB lines (unable to yield enough cells for a full primary screen). Variable activities of the confirmed primary hits in the different GBM patient lines were observed. The patient line 206 responded to the greatest number of compounds and line 923 responded to the least amount of active compounds.
As for `CCC(=O)c1ccc2c(c1)N(CCCN1CCN(CCO)CC1)c1ccccc1S2`, the Potency was 17.8 µM (active).

Regarding `COC1[C@@H](O[C@@H]2O[C@H](C)[C@@H](O[C@H]3C[C@@](C)(O)[C@H](OC(=O)CC(C)C)[C@H](C)O3)[C@H](N(C)C)[C@H]2O)[C@@H](CC=O)C[C@@H](C)[C@@H](O)/C=C/C=C/C[C@@H](C)OC(=O)C[C@H]1OC(C)=O` (stereo not given in full), the “activity, negative = cell killing” value was 0.782% [at 21.2 µM].

As to `COc1cc2c(cc1OC)[C@@H](Cc1cc(OC)c(OC)c(OC)c1)[N+](C)(CCCOC(=O)CC/C=C/CCC(=O)OCCC[N+]1(C)CCc3cc(OC)c(OC)cc3[C@H]1Cc1cc(OC)c(OC)c(OC)c1)CC2` (stereo not given in full), the Potency result was “inactive”.

For the compound `N[C@H](CC(=O)O)C(=O)O`, the “activity, negative = cell killing” value is -2.72%.

`COc1ccc(/C=N/NC(=O)c2ccncc2)c(C(=O)O)c1OC`: the “activity, negative = cell killing” value is 2.21%.

Turning to `CC/C=C\C/C=C\C/C=C\CCCCCCCC(=O)O`, the “activity, negative = cell killing” value was -4.66%.

In the case of `COc1ccc(C[C@H](C)NC[C@@H](O)c2ccc(O)c(NC=O)c2)cc1`, the “activity, negative = cell killing” value is -23.1%.

For `OC1OC[C@@H](O)[C@H](O)[C@@H]1O` (stereo not given in full), the “activity, negative = cell killing” value was 3.44%.

In the case of `O=C(O)c1ccc(NC2OC[C@@H](O)[C@H](O)[C@H]2O)cc1` (stereo not given in full), the “activity, negative = cell killing” value was -9.73%.

In the case of `CC/C(=C(/CC)c1ccc(OP(=O)(O)O)cc1)c1ccc(OP(=O)(O)O)cc1`, the “activity, negative = cell killing” value is -7.31%.

Regarding `CC[C@H](C)[C@H](NC(=O)[C@H](Cc1ccccc1)NC(=O)[C@H](C)NC(=O)[C@H](CC(=O)O)NC(=O)[C@H](CCCCN)NC(=O)[C@H](CO)NC(=O)[C@@H]1CCCN1C(=O)[C@@H]1CCC(=O)N1)C(=O)NCC(=O)N[C@@H](CC(C)C)C(=O)N[C@@H](CCSC)C(N)=O` ([pGlu]PSKDAFIGLM-NH2), the “activity, negative = cell killing” value is -20.3%.

On to `CN[C@@H]1[C@H](O[C@H]2[C@H](O[C@H]3[C@H](O)[C@@H](O)[C@H](N=C(N)N)[C@@H](O)[C@@H]3N=C(N)N)O[C@@H](C)[C@]2(O)CO)O[C@@H](CO)[C@H](O)[C@H]1O`, for which the “activity, negative = cell killing” value is -7.2%.

As for `OC/C=C/c1ccccc1`, the “activity, negative = cell killing” value is -12.2%.

`Oc1cccc(O)c1O`: the “activity, negative = cell killing” value is -19.9%.

Regarding `NC[C@@H]1O[C@H](O[C@H]2[C@@H](O)[C@H](O[C@@H]3[C@@H](O)[C@H](N)C[C@H](N)[C@H]3O[C@H]3O[C@H](CO)[C@@H](O)[C@H](O)[C@H]3N)O[C@@H]2CO)[C@H](N)[C@@H](O)[C@@H]1O`, the “activity, negative = cell killing” value was -21.2%.

With `O=C(CO)[C@@H](O)[C@H](O)[C@@H](O)C(=O)O`, the “activity, negative = cell killing” value was -18.2%.

For `CCCCCc1ccc(C)cc1O`, the “activity, negative = cell killing” value was -15.3%.

As to `O=C(NCCNCC(O)COc1ccc(O)cc1)N1CCOCC1` (stereo not given), the “activity, negative = cell killing” value is -9.75%.

On to `O=C(NNCNNC(=O)c1ccncc1)c1ccncc1`, for which the “activity, negative = cell killing” value is 3%.

In the case of `C[C@]12CCC(=O)C[C@@H]1CC[C@@H]1[C@@H]2CC[C@]2(C)C=CC[C@@H]12`, the “activity, negative = cell killing” value is 3.56%.

On to `N=C(N)c1ccc(/C=C/c2ccc(C(=N)N)cc2O)cc1`, for which the “activity, negative = cell killing” value is -13.4%.

For the compound `CC(=O)Oc1cccc(C(=O)O)c1OC(C)=O`, the “activity, negative = cell killing” value is -10.1%.

Turning to `CCC(=O)OC(OP(=O)(CCCCc1ccccc1)CC(=O)N1C[C@H](C2CCCCC2)C[C@H]1C(=O)O)C(C)C` (stereo not given in full), the “activity, negative = cell killing” value is -9.8%.

Turning to `COc1ccc2c(=O)c(C)c(-c3ccccc3)oc2c1CN(C)C`, the “activity, negative = cell killing” value is -22.5%.

For `CC(=O)Nc1ccc(OC(=O)c2ccccc2O)cc1`, the “activity, negative = cell killing” value was -9.93%.

For the compound `O=P(O)(O)O`, the “activity, negative = cell killing” value was 1%.

Regarding `C[C@@H]1O[C@@H](OC[C@H]2O[C@@H](Oc3c(-c4ccc(OCCO)c(OCCO)c4)oc4cc(OCCO)cc(O)c4c3=O)[C@H](O)[C@@H](O)[C@@H]2O)[C@H](O)[C@H](O)[C@H]1O`, the “activity, negative = cell killing” value was -7.93%.

Turning to `CC(C)(C)CC(C)(C)c1ccc(OCCO)cc1`, the Potency is 35.5 µM (active).

`CCN(CC)CCC(=O)N1c2ccccc2Sc2ccc(C(F)(F)F)cc21`: the “activity, negative = cell killing” value is -27.3%.

For the compound `CC/C=C\C/C=C\C/C=C\C/C=C\C/C=C\CCCC(=O)O`, the “activity, negative = cell killing” value is -12.3%.

Regarding `C[C@@H](O)[C@H]1C(=O)N2C(C(=O)[O-])=C(SC3Cn4cnc[n+]4C3)[C@H](C)[C@H]12` (stereo not given in full), the “activity, negative = cell killing” value was -14.9%.

In the case of `CC(=O)Oc1cc(C(F)(F)F)ccc1C(=O)O`, the “activity, negative = cell killing” value was -5.22% [at 21.2 µM].

For `CCCC(CCC)C(=O)OC1C[C@H]2CC[C@@H](C1)[N+]2(C)C` (stereo not given in full), the Potency entry was “inactive”.

In the case of `Nc1ncnc2c1ncn2CCOCP(=O)(O)O`, the “activity, negative = cell killing” value is -3.8%.

`CCN(CC)C(=O)c1cccnc1`: the “activity, negative = cell killing” value was -8.08%.

Take `C[Si](C)(C)O[Si](C)(C)C`: the “activity, negative = cell killing” value is -22.7%.

Take `CC(C)[C@H](N)C(=O)OCC(CO)OCn1cnc2c(=O)[nH]c(N)nc21` (stereo not given in full): the “activity, negative = cell killing” value was -13.4%.

With `CN1C(=O)OC(C)(C)C1=O`, the “activity, negative = cell killing” value was -17.5% [at 21.2 µM].

Turning to `c1ccc2cc(C3=NCCN3)ccc2c1`, the “activity, negative = cell killing” value was -13.9%.

For `Nc1nc(=O)n([C@@H]2CS[C@H](CO)O2)cc1F`, the “activity, negative = cell killing” value was -4.66%.
